“And” between values parts separate entries of the source, which are not always exact repeats. Identical values can stand only once. Hit rate of the full screen: of about 5,500 compounds, about 2,000 (36%) were called active. Another 18% or so got no clear call; they are omitted. Cut-off read from the data, not from the text of the source: active = normalized growth mostly below about 0.91 (no sharp cut-off); inconclusive = no clear call, values can overlap the other calls; inactive = mostly above about 0.92. The list shows a part of the results.
Assay: chemical genetic growth profiling, strain panel (AID 1159580);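 note: tested at 20 µM; growth read once vehicle control cultures reached saturation at 30 °C; 1 = growth at the plate median or of vehicle wells; lower values mean less growth of the strain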
Details: S. cerevisiae deletion strains, growth OD

Measured: normalized growth

O=C(O)c1ccccc1O
inactive: locus YAL013W, strain DEP1, stronger effect = lower value 1.01 | locus YAL021C, strain ccr4, stronger effect = lower value 0.985 | locus YAL026C, strain drs2, stronger effect = lower value 0.984 | locus YAL030W, strain snc1, stronger effect = lower value 0.992 | locus YBL061C, strain skt5, stronger effect = lower value 0.979 | locus YBR009C, strain hhf1, stronger effect = lower value 0.996 | locus YBR021W, strain FUR4, stronger effect = lower value 0.994 | locus YBR023C, strain chs3, stronger effect = lower value 0.995 | locus YBR171W, strain sec66, stronger effect = lower value 0.996 | locus YBR229C, strain ROT2, stronger effect = lower value 1 | locus YBR231C, strain swc5, stronger effect = lower value 0.975 | locus YBR279W, strain paf1, stronger effect = lower value 0.979 | locus YCL011C, strain gbp2, stronger effect = lower value 0.983 | locus YCL016C, strain dcc1, stronger effect = lower value 1.01 | locus YCL029C, strain bik1, stronger effect = lower value 1.01 | locus YCL069W, strain vba3, stronger effect = lower value 0.994 | locus YCR088W, strain abp1, stronger effect = lower value 0.981 | locus YDL005C, strain med2, stronger effect = lower value 0.973 | locus YDL035C, strain GPR1, stronger effect = lower value 1.01 | locus YDL040C, strain nat1, stronger effect = lower value 0.969 | locus YDL074C, strain BRE1, stronger effect = lower value 1.03 | locus YDL101C, strain DUN1, stronger effect = lower value 1.01 | locus YDL134C, strain PPH21, stronger effect = lower value 1.01 | locus YDL185W, strain tfp1, stronger effect = lower value 0.992 | locus YDL192W, strain arf1, stronger effect = lower value 1.01 | locus YDR001C, strain nth1, stronger effect = lower value 0.955 | locus YDR069C, strain doa4, stronger effect = lower value 0.975 | locus YDR101C, strain arx1, stronger effect = lower value 1.01 | locus YDR137W, strain rgp1, stronger effect = lower value 0.997 | locus YDR159W, strain sac3, stronger effect = lower value 0.976 | locus YDR162C, strain NBP2, stronger effect = lower value 1.01 | locus YDR195W, strain ref2 0.904 | locus YDR297W, strain sur2, stronger effect = lower value 0.984 | locus YDR318W, strain mcm21, stronger effect = lower value 1.03 | locus YDR334W, strain swr1, stronger effect = lower value 0.916 | locus YDR335W, strain msn5, stronger effect = lower value 0.959 | locus YDR388W, stronger effect = lower value 1.01 | locus YDR392W, strain spt3, stronger effect = lower value 1.02 | locus YDR502C, strain sam2, stronger effect = lower value 1.01 | locus YEL003W, strain gim4, stronger effect = lower value 0.973 | locus YEL037C, strain rad23, stronger effect = lower value 0.986 | locus YEL061C, strain CIN8 (second series), stronger effect = lower value 0.959 | locus YEL061C, strain CIN8, stronger effect = lower value 1 | locus YER015W, strain faa2, stronger effect = lower value 0.968 | locus YER016W, strain bim1, stronger effect = lower value 0.978 | locus YER110C, stronger effect = lower value 1.01 | locus YER111C, strain swi4, stronger effect = lower value 0.97 | locus YER155C, strain BEM2 (second series), stronger effect = lower value 0.967 | locus YER155C, strain BEM2, stronger effect = lower value 0.992 | locus YER167W, strain BCK2, stronger effect = lower value 1 | locus YFR010W, strain ubp6, stronger effect = lower value 0.978 | locus YGL078C, strain dbp3, stronger effect = lower value 0.998 | locus YGL086W, strain mad1, stronger effect = lower value 1 | locus YGL167C, strain pmr1, stronger effect = lower value 0.968 | locus YGL173C, strain kem1, stronger effect = lower value 0.995 | locus YGL227W, strain vid30, stronger effect = lower value 0.971 | locus YGL240W, strain doc1, stronger effect = lower value 0.983 | locus YGL248W, strain PDE1, stronger effect = lower value 1 | locus YGL253W, strain hxk2, stronger effect = lower value 0.973 | locus YGR078C, strain PAC10, stronger effect = lower value 1 | locus YGR135W, strain pre9, stronger effect = lower value 1.03 | locus YGR252W, strain gcn5, stronger effect = lower value 1.01 | locus YHR013C, strain ard1, stronger effect = lower value 1.01 | locus YHR027C, strain rpn1, stronger effect = lower value 0.984 | locus YHR030C, strain SLT2, stronger effect = lower value 1.01 | locus YHR079C, strain IRE1 (second series), stronger effect = lower value 1.02 | locus YHR079C, strain IRE1, stronger effect = lower value 1.06 | locus YHR094C, strain hxt1, stronger effect = lower value 0.997 | locus YHR129C, strain ARP1, stronger effect = lower value 0.998 | locus YHR142W, strain chs7, stronger effect = lower value 0.997 | locus YHR200W, strain rpn10, stronger effect = lower value 1.01 | locus YIL066C, strain RNR3, stronger effect = lower value 1 | locus YIL073C, strain SPO22, stronger effect = lower value 1.05 | locus YIL125W, strain kgd1, stronger effect = lower value 0.994 | locus YIR030C, strain dcg1, stronger effect = lower value 1 | locus YJL092W, strain hpr5, stronger effect = lower value 0.996 | locus YJL095W, strain BCK1 (second series), stronger effect = lower value 0.978 | locus YJL095W, strain BCK1, stronger effect = lower value 1.01 and 0.995 | locus YJL115W, strain asf1, stronger effect = lower value 0.951 | locus YJL129C, strain trk1, stronger effect = lower value 0.956 | locus YJL134W, strain LCB3, stronger effect = lower value 1 | locus YJL154C, strain vps35, stronger effect = lower value 0.961 | locus YJL164C, strain tpk1, stronger effect = lower value 0.993 | locus YJL166W, strain qcr8, stronger effect = lower value 0.994 | locus YJL168C, strain set2, stronger effect = lower value 1.01 | locus YJL187C, strain SWE1 (second series), stronger effect = lower value 1 | locus YJR043C, strain POL32, stronger effect = lower value 0.979

— PubChem BioAssay AID1159580 (chemical genetic matrix, 2015)
